29 compounds from PubChem BioAssay (NCATS) can be followed below.

Experiment [1] can be described thus: Primary qHTS for small molecule stabilizers of the endoplasmic reticulum resident proteome: Secreted ER Calcium Modulated Protein (SERCaMP) assay (AID 1508630). Also: % is scaled to controls: 0 for no effect and ±100 for the full control effect. In outline:
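The SH-SY5Y reporter protocol was run at 3 concentrations up to 38.3 uM (primary) or 11 concentrations (follow-up): 16 h compound, 100 nM thapsigargin for 4 h, then extracellular luciferase luminescence.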

Experiment [2] can be described thus: A High-Content qHTS Against Drug Library for the Identification of Small Molecules that Inhibit DYT1 Early Onset Primary Dystonia-Associated Cell Pathology (AID 1645839; calls by dose curve; also: series mostly up to about 46 µM). In outline: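 Induced EGFP-delE TorsinA cells are imaged after 48 h of compound treatment. Punctate fusion-protein distribution gives the %pathology value, while nuclei counts flag toxicity. Wild-type EGFP-hTOR1A cells define the normal pattern.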

Experiment [3] deals with Cytochrome P450 2D6 (Homo sapiens) (UniProt P10635). The experiment in a line: Cytochrome P450 family 2 subfamily D member 6 (CYP2D6) small molecule antagonists: luciferase biochemical (cell-free) qHTS assay (AID 1645840; active = well fitted curve in the direction sought with a large enough effect in the repeat runs; an effect the other way counts as inactive or inconclusive; also: nearly all actives have a fitted effect of over 55% in size; also: potency is read from the fitted curve at half-maximal effect; as to activity change, negative = inhibition: series mostly up to about 57 µM; % is scaled to controls: 0 for no effect and ±100 for the full control effect). The essentials:
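P450-Glo CYP2D6 system: proluciferin substrate converted by enzyme to luciferin, read by luminescence proportional to activity. Enzyme-substrate mix with compound 10 min at room temperature, then NADPH regeneration 1 h before detection reagent.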

In experiment [4] the target is Cytochrome P450 2C9 (Homo sapiens) (UniProt P11712). The experiment is described as follows: Cytochrome P450 family 2 subfamily C member 9 (CYP2C9) small molecule antagonists: luciferase biochemical (cell-free) qHTS assay (AID 1645842; active = well fitted curve in the direction sought with a large enough effect in the repeat runs; an effect the other way counts as inactive or inconclusive; also: nearly all actives have a fitted effect of over 55% in size; also: potency is read from the fitted curve at half-maximal effect; as to activity change, negative = inhibition: series mostly up to about 57 µM; % is scaled to controls: 0 for no effect and ±100 for the full control effect). In outline: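 P450-Glo CYP2C9 system: proluciferin substrate with enzyme in mix containing 0.4% BSA, 10 min at room temperature, then NADPH regeneration solution added and incubated 1 h at 37C. Detection reagent stopped reaction; luminescence read after 20 min as RLU.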

The nature of experiment [5]: Primary qHTS for inhibitors of nuclear receptor binding SET domain protein 2 (NSD2) in an isogenic RCH-ACV NSD2 p.E1099K mutant (9B) (AID 1645876). Also: nearly all actives have a fitted effect of over 70% in size. Also: potency is read from the fitted curve at half-maximal effect. As to activity change, negative = viability loss: % is scaled to controls: 0 for no effect and ±100 for the full control effect.
Experiment [6] in a line: Primary qHTS for inhibitors of nuclear receptor binding SET domain protein 2 (NSD2) in an RCH-ACV wild type WT cells (2C) (AID 1645877). Also: nearly all actives have a fitted effect of over 70% in size. Also: potency is read from the fitted curve at half-maximal effect.
The target in experiment [7] is Rap guanine nucleotide exchange factor 3 (Homo sapiens) (UniProt O95398). The experiment is described as follows: Confirmatory qHTS for antagonist of cAMP-regulated guanine nucleotide exchange factor 3 (EPAC1) (AID 1645880).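 Also: plate controls were DMSO only for no effect and full effect of the ATA control for full effect; nearly all actives have a fitted effect of over 55% in size.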 The essentials: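 Released BODIPY-GDP fluoresces less than Rap1-bound BODIPY-GDP; the signal is followed at 480/540 nm at 5-min intervals over 30 min, after 5 min at room temperature. Reactions contain 100 nM EPAC1, 250 nM RAP1B-BODIPY-GDP and 50 uM GDP; results are normalized to ATA and DMSO.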

The target is the same in experiment [8]. The experiment in a line: Confirmatory qHTS for agonist of cAMP-regulated guanine nucleotide exchange factor 3 (EPAC1) (AID 1645881).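 Also: EPAC1 catalysed release of BODIPY-GDP from Rap1B seen as fluorescence loss; 100% = effect of cAMP agonist control; nearly all actives have a fitted effect of over 75% in size.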
For experiment [9], the target named is Rap guanine nucleotide exchange factor 4 (Homo sapiens) (UniProt Q8WZA2). The experiment is described as follows: Confirmatory qHTS for agonist of cAMP-regulated guanine nucleotide exchange factor 4 (EPAC2) (AID 1645884).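 Also: nucleotide exchange releases bodipy-GDP from Rap1 and this lowers its fluorescence; % is scaled to controls: 0 for no effect and ±100 for the full control effect; nearly all actives have a fitted effect of over 65% in size.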
The target is the same in experiment [10]. The experiment in a line: Confirmatory qHTS for antagonist of cAMP-regulated guanine nucleotide exchange factor 4 (EPAC2) (AID 1645885). Also: potency is read from the fitted curve at half-maximal effect; nearly all actives have a fitted effect of over 25% in size.

Each structure is given as a SMILES string. “And” between values parts separate entries of the source, which are not always exact repeats. Equal entries are not always repeated. Records with an inconclusive call do not appear. Unmarked numbers belong to inactive results. The source made the active and inactive calls. Unless noted, calls follow the shape of the dose curve; as a rule, active = well fitted curve in the direction sought with a large enough effect; inconclusive = small, poorly fitted or top-dose-only effect, or another doubt; inactive = no such curve, though single readings can be large; an effect the other way counts as inactive or inconclusive.

Chain of Cytochrome P450 2C9 (Homo sapiens) (P11712 whole entry, looked up): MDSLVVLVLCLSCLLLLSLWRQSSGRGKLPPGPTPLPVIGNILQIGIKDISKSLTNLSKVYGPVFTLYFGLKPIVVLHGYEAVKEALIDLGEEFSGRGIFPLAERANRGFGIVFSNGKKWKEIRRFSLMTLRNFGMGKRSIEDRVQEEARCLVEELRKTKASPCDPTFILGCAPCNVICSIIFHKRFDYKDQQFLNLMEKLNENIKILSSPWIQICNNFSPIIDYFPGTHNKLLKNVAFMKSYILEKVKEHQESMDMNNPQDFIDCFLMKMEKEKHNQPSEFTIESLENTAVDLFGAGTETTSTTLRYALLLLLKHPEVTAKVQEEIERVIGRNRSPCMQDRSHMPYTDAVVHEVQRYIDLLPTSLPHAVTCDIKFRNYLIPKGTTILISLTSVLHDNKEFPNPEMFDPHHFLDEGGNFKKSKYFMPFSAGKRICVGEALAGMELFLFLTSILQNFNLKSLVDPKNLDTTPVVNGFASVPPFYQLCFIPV
Chain of Rap guanine nucleotide exchange factor 4 (Homo sapiens) (Q8WZA2 whole entry, looked up): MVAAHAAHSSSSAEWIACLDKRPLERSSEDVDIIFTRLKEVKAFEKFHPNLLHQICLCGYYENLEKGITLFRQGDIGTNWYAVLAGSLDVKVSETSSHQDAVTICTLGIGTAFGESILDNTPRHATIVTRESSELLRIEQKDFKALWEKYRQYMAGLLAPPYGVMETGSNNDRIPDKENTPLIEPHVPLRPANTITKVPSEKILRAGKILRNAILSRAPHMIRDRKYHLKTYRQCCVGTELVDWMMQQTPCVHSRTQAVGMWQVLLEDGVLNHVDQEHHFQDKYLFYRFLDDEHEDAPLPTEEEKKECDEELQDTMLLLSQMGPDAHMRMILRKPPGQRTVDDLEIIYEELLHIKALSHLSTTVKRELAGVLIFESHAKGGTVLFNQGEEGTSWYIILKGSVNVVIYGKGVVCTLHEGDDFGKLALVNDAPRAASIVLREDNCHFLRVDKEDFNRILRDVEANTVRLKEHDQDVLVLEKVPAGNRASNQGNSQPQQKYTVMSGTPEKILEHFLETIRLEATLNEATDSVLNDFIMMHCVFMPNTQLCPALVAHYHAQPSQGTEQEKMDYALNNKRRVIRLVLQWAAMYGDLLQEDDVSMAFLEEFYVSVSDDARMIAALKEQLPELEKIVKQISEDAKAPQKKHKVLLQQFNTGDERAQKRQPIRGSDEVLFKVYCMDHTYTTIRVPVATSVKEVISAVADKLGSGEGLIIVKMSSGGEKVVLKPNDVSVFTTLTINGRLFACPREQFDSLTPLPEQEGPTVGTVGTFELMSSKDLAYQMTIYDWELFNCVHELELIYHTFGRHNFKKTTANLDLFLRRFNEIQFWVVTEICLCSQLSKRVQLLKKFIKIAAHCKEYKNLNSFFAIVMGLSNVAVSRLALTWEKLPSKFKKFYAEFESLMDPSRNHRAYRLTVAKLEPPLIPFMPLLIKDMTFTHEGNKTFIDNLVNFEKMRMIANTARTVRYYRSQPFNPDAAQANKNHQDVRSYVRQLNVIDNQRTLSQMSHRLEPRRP
Chain of Cytochrome P450 2D6 (Homo sapiens) (P10635 whole entry, looked up): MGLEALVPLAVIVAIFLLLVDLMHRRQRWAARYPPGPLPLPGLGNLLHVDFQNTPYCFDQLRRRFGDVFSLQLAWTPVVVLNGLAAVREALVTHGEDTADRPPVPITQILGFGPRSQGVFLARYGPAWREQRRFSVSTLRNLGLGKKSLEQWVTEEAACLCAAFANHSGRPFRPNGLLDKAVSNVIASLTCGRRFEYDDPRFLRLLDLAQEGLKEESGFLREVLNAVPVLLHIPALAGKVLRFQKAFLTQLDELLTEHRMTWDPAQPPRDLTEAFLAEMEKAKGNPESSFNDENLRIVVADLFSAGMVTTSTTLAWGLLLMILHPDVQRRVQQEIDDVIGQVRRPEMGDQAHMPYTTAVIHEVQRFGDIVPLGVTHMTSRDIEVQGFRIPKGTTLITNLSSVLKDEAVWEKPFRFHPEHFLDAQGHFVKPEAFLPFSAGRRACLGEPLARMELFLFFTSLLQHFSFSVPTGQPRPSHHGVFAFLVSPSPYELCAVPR
Chain of Rap guanine nucleotide exchange factor 3 (Homo sapiens) (O95398 whole entry, looked up): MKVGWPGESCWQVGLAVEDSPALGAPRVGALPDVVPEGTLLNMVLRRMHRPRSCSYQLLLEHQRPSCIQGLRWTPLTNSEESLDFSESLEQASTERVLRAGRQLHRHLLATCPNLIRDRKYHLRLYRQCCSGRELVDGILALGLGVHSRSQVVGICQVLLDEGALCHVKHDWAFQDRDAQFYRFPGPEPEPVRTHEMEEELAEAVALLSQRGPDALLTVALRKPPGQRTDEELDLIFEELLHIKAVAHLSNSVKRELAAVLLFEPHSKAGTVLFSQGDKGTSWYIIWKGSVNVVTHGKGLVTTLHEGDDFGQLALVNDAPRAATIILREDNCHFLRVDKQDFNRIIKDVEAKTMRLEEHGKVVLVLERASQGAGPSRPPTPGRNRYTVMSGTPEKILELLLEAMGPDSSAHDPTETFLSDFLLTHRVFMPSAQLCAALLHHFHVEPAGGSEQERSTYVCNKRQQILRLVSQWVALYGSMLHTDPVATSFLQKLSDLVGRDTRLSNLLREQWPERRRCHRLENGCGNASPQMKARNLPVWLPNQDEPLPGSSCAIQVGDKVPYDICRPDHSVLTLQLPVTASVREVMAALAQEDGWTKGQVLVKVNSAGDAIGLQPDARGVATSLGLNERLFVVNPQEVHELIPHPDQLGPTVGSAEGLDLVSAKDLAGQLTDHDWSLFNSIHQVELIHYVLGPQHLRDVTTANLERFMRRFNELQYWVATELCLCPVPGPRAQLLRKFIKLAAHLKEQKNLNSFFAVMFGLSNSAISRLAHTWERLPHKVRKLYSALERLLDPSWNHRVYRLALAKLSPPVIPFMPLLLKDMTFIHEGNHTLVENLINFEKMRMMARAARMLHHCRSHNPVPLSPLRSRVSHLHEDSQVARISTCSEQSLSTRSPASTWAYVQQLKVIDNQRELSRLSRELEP

As for `CC[N+](C)(CC)CCOC(=O)C(O)(c1ccccc1)C1CCCCC1` (configuration not stated), the Potency result in experiment [1], in experiment [2], in [4] and in [5] was “inactive” each time. For the same compound, in experiment [3], the Potency is 0.776 µM (active).

As to `CCCCCCCC/C=C\CCCCCCCCN`, the Potency entry in experiment [1], in experiment [2] and in experiment [5] was “inactive” each time. Besides, the Potency in experiment [3] was 0.55 µM (active); in experiment [4], 19.5 µM (active).

`COP(=O)(OC)OC(c1ccc(Cl)cc1)P(=O)(OC)OC` (configuration not stated): the Potency entry in experiment [1], in [2], in experiment [3], in experiment [4], in experiment [5] and in experiment [6] was “inactive” each time.

Regarding `COc1ccc(/C=N/NC(=O)c2ccncc2)cc1OC`, the Potency entry in [1], in experiment [2], in experiment [5] and in [6] was “inactive” each time. Moreover, the Potency in experiment [3] was 21.9 µM (active); in [4], 12.3 µM (active).

Turning to `OC[C@H]1O[C@@H]2O[C@H]3[C@H](O)[C@@H](O)[C@@H](O[C@H]4[C@H](O)[C@@H](O)[C@@H](O[C@H]5[C@H](O)[C@@H](O)[C@@H](O[C@H]6[C@H](O)[C@@H](O)[C@@H](O[C@H]7[C@H](O)[C@@H](O)[C@@H](O[C@H]8[C@H](O)[C@@H](O)[C@@H](O[C@H]1[C@H](O)[C@H]2O)O[C@@H]8CO)O[C@@H]7CO)O[C@@H]6CO)O[C@@H]5CO)O[C@@H]4CO)O[C@@H]3CO`, the Potency result in experiment [1], in experiment [2], in [3], in experiment [4], in [5] and in experiment [6] was “inactive” throughout.

Take `CC(=O)NCCCCCC(=O)O`: the Potency result in experiment [1], in experiment [2], in experiment [3], in [4], in experiment [5] and in experiment [6] was “inactive” in each case.

In the case of `O=C(Oc1cccc2cccnc12)c1ccccc1`, the Potency result in experiment [1], in experiment [2], in [3], in experiment [4], in experiment [5] and in experiment [6] was “inactive” throughout.

With `O=C(Nc1cccc(C2=NCCN2)c1)Nc1cccc(C2=NCCN2)c1`, the Potency result in experiment [1], in experiment [2], in experiment [3] and in experiment [4] was “inactive” in each case. Moreover, in experiment [5], the Potency is 10.3 µM (active).

For `CNCCc1ccccn1`, the Potency result in experiment [1], in [2], in experiment [3], in experiment [4], in experiment [5] and in [6] was “inactive” in each case.

On to `N=C(N)N1CCc2ccccc2C1`, for which the activity change, negative = inhibition in experiment [1] was -7.52% [at 3.88 µM]; in experiment [3], 3.13% [at 4.83 µM]; in experiment [4], 12.1% [at 4.83 µM]. The % pathology change, negative = correction in [2] is 0.596% [at 4.63 µM]. Besides, the activity change, negative = viability loss in experiment [5] is -4.68% [at 4.96 µM]. In experiment [6], the activity change, negative = cell killing was -10.2% [at 4.96 µM].

Turning to `COc1ccc(CN(CCN(C)C)c2ncccn2)cc1`, the Potency entry in experiment [1], in experiment [2], in experiment [4] and in experiment [5] was “inactive” in each case. In [3], the Potency is 0.49 µM (active).

As to `OC1C(O)C(O)C(O)C(O)C1O` (configuration not stated), the Potency entry in experiment [1], in [2], in experiment [3], in experiment [4] and in experiment [5] was “inactive” each time.

As to `CN1CCN(c2cc3c(cc2F)c(=O)c(C(=O)O)cn3-c2ccc(F)cc2)CC1`, the Potency entry in [1], in experiment [2], in [3] and in [4] was “inactive” throughout. Moreover, the Potency in experiment [5] is 11.9 µM (active); in experiment [6], 7.5 µM (active).

Regarding `COc1cc(C)nc(-n2nc(C)cc2OC)n1`, the Potency entry in experiment [1], in [2], in experiment [3], in experiment [4], in experiment [5] and in experiment [6] was “inactive” each time.

For the compound `CCCCN1C[C@H](O)[C@@H](O)[C@H](O)[C@H]1CO`, the Potency entry in experiment [1], in experiment [2], in experiment [3], in experiment [4], in experiment [5] and in [6] was “inactive” in each case.

Consider `Cc1cccc(C)c1NC(=O)CN1CCCCCC1`, for which the Potency result in experiment [1], in experiment [2], in [4] and in experiment [5] was “inactive” each time. In addition, the Potency in experiment [3] was 11 µM (active).

As for `O=C1C(O)=C(O)C(=O)C(O)=C1O`, the Potency entry in [1], in [2], in experiment [3], in experiment [4], in experiment [5] and in experiment [6] was “inactive” throughout.

As for `Nc1ccc(S(=O)(=O)NCc2ccccc2)cc1`, the Potency result in experiment [1], in [2], in experiment [3], in [4], in experiment [5] and in experiment [6] was “inactive” in each case.

As to `NS(=O)(=O)c1cc(C(=O)O)cc(N2CCCC2)c1Oc1ccccc1`, the Potency result in experiment [1], in experiment [2], in experiment [3], in experiment [4] and in experiment [5] was “inactive” in each case.

Take `NS(=O)(=O)c1ccc(Cl)c(S(N)(=O)=O)c1`: the Potency entry in experiment [1], in experiment [2], in experiment [3], in experiment [4], in experiment [5] and in [6] was “inactive” each time.

Turning to `CCNC(=O)NCc1cccc(Cl)c1`, the Potency entry in experiment [1], in experiment [2], in experiment [3], in experiment [4] and in experiment [5] was “inactive” throughout.

Consider `C[N+]1(CC2COC(c3ccccc3)(C3CCCCC3)O2)CCCCC1` (configuration not stated), for which the Potency result in [1], in experiment [2] and in [4] was “inactive” throughout. Besides, the Potency in experiment [3] was 1.55 µM (active); in experiment [5], 21.1 µM (active); in experiment [6], 21.1 µM (active).

With `Cc1cc(-c2ccccc2)nnc1NCCN1CCOCC1`, the Potency result in experiment [1], in experiment [2], in experiment [4] and in experiment [5] was “inactive” each time. Besides, in experiment [3], the Potency is 4.9 µM (active).

`CCCCC(CC)COC(=O)/C=C/c1ccc(OC)cc1` (configuration not stated): the Potency result in experiment [1], in experiment [2], in experiment [3], in experiment [5] and in [6] was “inactive” each time. Moreover, the Potency in experiment [4] is 9.77 µM (active).

Consider `Cc1cccc(C)c1NC(=O)CN1CCCC1`, for which the Potency result in experiment [1], in [2], in experiment [4], in [5] and in experiment [6] was “inactive” in each case. Moreover, the Potency in experiment [3] is 12.3 µM (active).

Take `CC(C)(C)CC(C)(C)c1ccc(O)c(-n2nc3ccccc3n2)c1`: the Potency result in [1], in experiment [2], in experiment [3] and in experiment [5] was “inactive” in each case. In addition, the Potency in [4] was 10.7 µM (active) and 6.92 µM (active).

As to `CCC(C(=O)OCCOCCN(CC)CC)c1ccccc1` (configuration not stated), the Potency entry in experiment [1], in experiment [2], in experiment [4], in [5] and in [6] was “inactive” throughout. The Potency in experiment [3] was 11 µM (active).

Take `COc1ccc(C(Cl)=C(c2ccc(OC)cc2)c2ccc(OC)cc2)cc1`: the Potency result in [1], in [2], in [3], in [5], in experiment [6] and in experiment [7] was “inactive” throughout. For the same compound, the compound was classed as inactive in experiment [8] and in [9]. In addition, the Potency in experiment [10] was 7.84 µM (active) and 2.31 µM (active).

As to `Cc1ncc(CO)c(C=O)c1O`, the Potency result in [1], in experiment [2], in experiment [3], in [4], in experiment [5] and in [6] was “inactive” each time.
